Publication PMC5540273 (PLoS ONE, 2017)

Experiments:
Conditions in all cases: concentration: 1 μM, replicates: in singlicate; n = 1
WNK4 = test system: WNK4
YANK1 = test system: T1, YANK1
T1 construct: gene STK32A

YANK2 = test system: T2, YANK2
T2 construct: gene STK32B

YANK3 = test system: T3, YANK3
T3 construct: gene STK32C

YES = test system: T4, YES
T4 construct: gene YES1

YSK1 = test system: T5, YSK1
T5 construct: gene STK25

YSK4 = test system: T6, YSK4
T6 construct: gene MAP3K19

ZAK = test system: ZAK
ZAP70 = test system: ZAP70
p38-alpha = test system: T7, p38-alpha
T7 construct: gene MAPK14
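Further: KINOMEscan kinase panel screen.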

Compound | %Inh (WNK4) | %Inh (YANK1) | %Inh (YANK2) | %Inh (YANK3) | %Inh (YES) | %Inh (YSK1) | %Inh (YSK4) | %Inh (ZAK) | %Inh (ZAP70) | %Inh (p38-alpha)
N#Cc1ccc(Oc2ccc(Nc3ncnc4cc[nH]c34)cc2Cl)cc1 | 19% | 19% | 22% | 0% | 0% | 0% | 20% | 18% | 0% | 19%
CC(C)(C)OC(=O)NC1CCCN(c2cc(-c3ccc4c(N)n[nH]c4c3)nc(N)n2)C1 (stereo not shown) [GSK2286096] | 12% | 10% | 0% | 0% | 1% | 2% | 20% | 0% | 0% | 0%
O=C(c1ccc(-c2cc(-c3c[nH]nc3-c3ccccn3)ccn2)cc1)N1CCCC1 [GW792479] | 14% | 0% | 13% | 0% | 0% | 0% | 0% | 28% | 2% | 7%
CC(=O)Nc1n[nH]c2ncc(-c3ccccc3)cc12 [SB-548492] | 30% | 0% | 0% | 0% | 0% | 0% | 31% | 31% | 0% | 4%
Fc1ccc(-c2ncn(CCCNCc3ccccc3)c2-c2ccncc2)cc1 | 0% | 17% | 0% | 7% | 17% | 0% | 9% | 10% | 11% | 77%
O=C(Nc1n[nH]c2nc(-c3ccco3)c(Br)cc12)c1ccc(CN2CCCC2)cc1.O=C(O)[C@H](O)[C@@H](O)C(=O)O [SB-742352] | 0% | 0% | 0% | 0% | 1% | 0% | 49% | 29% | 0% | 0%
CCC(CC)(CC)n1cnc2c(N)ncnc21 [SKF-97620] | 23% | 18% | 12% | 9% | 0% | 0% | 31% | 0% | 29% | 3%
CNc1nccc(-c2c(-c3ccc(F)cc3)ncn2C2CCN(C)CC2)n1 [SB-222903] | 9% | 0% | 17% | 6% | 0% | 0% | 7% | 0% | 0% | 98.6%
NC(=O)c1sc(-n2cnc3ccccc32)cc1OCc1ccccc1F [GSK1024306] | 0% | 0% | 0% | 0% | 0% | 0% | 2% | 0% | 0% | 93.4%
FC(F)(F)c1ccc(-c2nn3ncccc3c2-c2ccnc(Nc3cccc(C(F)(F)F)c3)n2)cc1 [GW828205] | 0% | 0% | 0% | 0% | 0% | 0% | 0% | 0% | 42% | 0%
Cl.c1ccc(Cn2ccc3cc(Nc4ncnc5ccccc45)ccc32)cc1 [GW275568] | 6% | 18% | 0% | 0% | 15% | 7% | 4% | 6% | 1% | 2%
Cc1ccc(O)cc1Nc1cc(C(F)(F)F)nc2ccc(-c3ccncc3)cc12 [GW630823] | 0% | 0% | 0% | 0% | 23% | 0% | 0% | 10% | 0% | 8%
Fc1ccc(Nc2nccc(-c3c(-c4ccc(Cl)cc4)nn4ncccc34)n2)cc1F [GW829058] | 28% | 0% | 4% | 30% | 0% | 0% | 47% | 18% | 13% | 26%
O=c1cc(N2CCOCC2)nc2n(Cc3cccc(Cl)c3)ccn12 [GSK2296823] | 0% | 0% | 0% | 18% | 23% | 10% | 19% | 0% | 0% | 0%
Clc1ccc(-c2cc(-c3c[nH]nc3-c3ccccn3)ccn2)cc1 [GW681251] | 0% | 0% | 0% | 0% | 0% | 0% | 0% | 14% | 47% | 45%
O=C(Nc1ccccc1)Nc1ccc(Oc2ccc3nccn3n2)cc1 | 0% | 0% | 0% | 0% | 11% | 0% | 0% | 4% | 0% | 0%
